Here are results for 85 compounds from PubChem BioAssay AID720504 (National Center for Advancing Translational Sciences (NCATS), 2013).

Values joined by “and” are separate entries in the source; they are usually repeats but may differ in a detail not shown here. Equal values may be shown once. Out of some 360,000 compounds screened, about 10,000 (2.8%) were called active. Not shown: some 4% with an inconclusive outcome. The call rests on the fitted dose curve; in most records, active means well fitted inhibition curve with a large enough effect; inconclusive means small, poorly fitted or top-dose-only effect; inactive means flat fitted curve, though single readings scatter. What follows is part of a selection rich in actives, with near analogues and random picks from the rest.
On the % scale 0 is the no-effect control and ±100 the full control effect; potency means the concentration at half of the fitted maximal effect.

In the assay the target is Serine/threonine-protein kinase PLK1 (Homo sapiens) (UniProt P53350). The assay can be described thus: qHTS for Inhibitors of PLK1-PDB (polo-like kinase 1 - polo-box domain): Primary Screen. Further: nearly all actives have a fitted effect of over 65% in size. On max response, negative = inhibition: series mostly up to about 57 µM. As to conditions: Plk1 PBD binding of FITC phosphopeptide, fluorescence polarization. (In general: qHTS replaces the single test concentration by a dilution series.)
Chain of Serine/threonine-protein kinase PLK1 (Homo sapiens) (P53350 whole entry, looked up, the tested form may be a part): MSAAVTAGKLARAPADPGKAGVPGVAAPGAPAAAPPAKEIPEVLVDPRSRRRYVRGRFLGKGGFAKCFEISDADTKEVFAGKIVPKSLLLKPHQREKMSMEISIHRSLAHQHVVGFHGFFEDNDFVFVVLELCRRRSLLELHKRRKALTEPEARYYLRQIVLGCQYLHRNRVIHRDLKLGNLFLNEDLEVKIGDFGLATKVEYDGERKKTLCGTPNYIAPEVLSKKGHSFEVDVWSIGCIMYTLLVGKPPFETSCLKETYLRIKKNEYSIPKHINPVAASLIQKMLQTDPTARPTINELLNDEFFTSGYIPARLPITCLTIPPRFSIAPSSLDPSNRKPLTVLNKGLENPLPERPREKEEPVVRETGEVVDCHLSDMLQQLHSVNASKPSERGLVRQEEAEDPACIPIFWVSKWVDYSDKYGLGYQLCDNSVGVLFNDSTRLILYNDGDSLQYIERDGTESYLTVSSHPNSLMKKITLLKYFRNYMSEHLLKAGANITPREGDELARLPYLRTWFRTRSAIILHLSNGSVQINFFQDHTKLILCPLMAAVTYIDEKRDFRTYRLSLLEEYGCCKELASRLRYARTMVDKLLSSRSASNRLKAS
`CN(C)CCOc1cccc(Br)c1`: the max response, negative = inhibition was -4.17% (inactive).

Regarding `CCOC(=O)C1CCCN(C(=O)c2cccc3ccccc23)CC1` (stereo not given), the max response, negative = inhibition was -9.5% (inactive).

For the compound `COc1cccc(C(NC(C)=O)c2nc(-c3ccccc3OC)cs2)c1` (stereo not given), the max response, negative = inhibition is -10% (inactive).

Turning to `CCOc1ccc(N2C(=O)CSC2=NC#N)cc1`, the max response, negative = inhibition was -14.5% (inactive).

In the case of `Cc1ccc(S(=O)(=O)N2[C@@H](c3ccccc3F)C(C(=O)O)=CC[C@H]2c2ccc(Cl)cc2)cc1`, the max response, negative = inhibition was -15.9% (inactive).

`Cc1cccc(C)c1NC(=O)CN1CCN(c2ccc(F)cc2)CC1`: the max response, negative = inhibition was -2.75% (inactive).

Take `Cc1oc2c(F)c(F)c(F)c(F)c2c1S(=O)(=O)Nc1cccc(C(F)(F)F)c1`: the Potency was 37.7 µM (active).

`COc1ccc(CNC(=O)C(C)NCc2ccccc2Cl)cc1` (stereo not given): the max response, negative = inhibition was 5.25% (inactive).

`CCOC(=O)c1c(NC(=S)NC(=O)/C=C/c2cccs2)sc(C)c1C`: the max response, negative = inhibition is -3.87% (inactive).

As for `Cc1ccc(N2CC(C(=O)Nc3ccc(S(=O)(=O)N4CCCC4)cc3)CC2=O)cc1C` (stereo not given), the max response, negative = inhibition was -12.9% (inactive).

On to `CC(C)N=C1CCCC1C(=S)SSC(=S)C1CCCC1=NC(C)C` (stereo not given), for which the Potency is 9.47 µM (active).

In the case of `COc1ccc(NC(=O)CCCOc2ccc(C(C)=O)cc2)cc1S(=O)(=O)N1CCCCC1`, the max response, negative = inhibition was 2.7% (inactive).

For the compound `CC1(C)CC(=O)C=C(c2ccccc2CO)C1=O`, the max response, negative = inhibition is -0.138% (inactive).

Regarding `Cc1cccc(N2C(=O)c3ccc(C(=O)Nc4cccc(C(=O)O)c4)cc3C2=O)c1`, the max response, negative = inhibition was 2.25% (inactive).

Consider `CC1CCC(NC(=O)CN(C)S(=O)(=O)c2ccc3c(c2)c(=O)n(C)c(=O)n3C)CC1` (stereo not given), for which the Potency was 18.9 µM (active).

`O=S1(=O)C[C@@H](N2CCN(CCO)CC2)[C@H](COCc2ccccc2)N1`: the max response, negative = inhibition is -14.5% (inactive).

Regarding `CC(=O)OC[C@@H]1CN(Cc2ccccc2)C[C@H](n2cnc3c(NCc4ccco4)ncnc32)O1`, the max response, negative = inhibition is 1.29% (inactive).

On to `CC(=O)Oc1ccc(Cn2c(C)c(C(=O)NCc3ccc(C#N)cc3)sc2=O)cc1`, for which the max response, negative = inhibition was -2.92% (inactive).

With `Cc1cc(C)nc(N(C#N)CC(=O)Nc2ccccc2)n1`, the max response, negative = inhibition was -10.2% (inactive).

Turning to `O=C(COC(=O)/C=C/c1cn(-c2ccccc2)nc1-c1cccnc1)Nc1ccc(Cl)cc1Cl`, the max response, negative = inhibition was 13.1% (inactive).

Regarding `Cc1ccnc(NS(=O)(=O)c2ccc(NC(=O)c3ccc(S(=O)(=O)N4CCOCC4)cc3)cc2)n1`, the max response, negative = inhibition was -5.87% (inactive).

On to `COc1ccc(-n2ncc3c(SCC(=O)NNC(C)=O)ncnc32)cc1`, for which the max response, negative = inhibition was 4.95% (inactive).

With `CCCCNC(=O)C[C@@H]1C[C@@]2(C(=O)OCC)CCC=C2N(Cc2ccco2)C1=O`, the max response, negative = inhibition is -10.8% (inactive).

With `CC(C)C[C@H]1CNC(=O)C(=O)N1C[C@H]1CCCN1C[C@H](Cc1ccc(O)cc1)N1C[C@H](CC(C)C)N(CC2CCCCCC2)C(=O)C1=O`, the max response, negative = inhibition is -0.278% (inactive).

With `O=C(Nc1n[nH]c(C(F)(F)F)n1)c1cccs1`, the max response, negative = inhibition was -23.4% (inactive).

On to `CCN(CC)S(=O)(=O)c1ccc(N(C)Cc2cccc(OC)c2OC)nc1`, for which the max response, negative = inhibition is -1.33% (inactive).

`CCOC(=O)C1CCCN(C(=O)c2ccc(C)c(F)c2)CC1` (stereo not given): the max response, negative = inhibition was -7.52% (inactive).

On to `Cc1nn(-c2ccc(F)cc2)c(Cl)c1/C=C(/CCC(=O)O)c1nc2ccccc2s1`, for which the Potency was 59.7 µM (active).

On to `CCOc1ccc(/C=N/NC(=O)CSc2ccccn2)cc1O`, for which the max response, negative = inhibition is -2.2% (inactive).

Turning to `O=C(O)c1ccc2c(=O)n3c(nc2c1)/C(=C/c1ccc(OC(F)F)cc1OC(F)F)CC3`, the Potency is 10.6 µM (active).

As to `Cc1nc(C(F)(F)F)ccc1C(=O)N1CCC1(C)C(=O)NS(=O)(=O)c1ccc(F)cc1F` (stereo not given), the max response, negative = inhibition was 1.72% (inactive).

As to `Cc1ccc(S(=O)(=O)NCCSc2ccccc2)cc1[N+](=O)[O-]`, the max response, negative = inhibition is 1.72% (inactive).

As to `Cc1cccc(NC(=O)CN2CCCN(S(=O)(=O)c3ccc(Br)s3)CC2)c1`, the Potency was 21.2 µM (active).

`CN(C)c1ccnc2sc(C(=O)c3ccccc3)c(N)c12`: the Potency is 29.9 µM (active).

`CCOC(=O)c1sc(NC(=O)CSc2nc(C)cc(C(F)(F)F)n2)c(C#N)c1C`: the Potency is 2.99 µM (active).

Turning to `Cc1c(C#N)c(NC(=O)c2ccccc2)n(Cc2ccccc2)c1C`, the max response, negative = inhibition is -4.49% (inactive).

For the compound `CSc1ncnc2c1ncn2CCCNCc1cccs1`, the max response, negative = inhibition is -6.17% (inactive).

Take `C[C@H]1CN([C@@H](C)CO)C(=O)c2cc(-c3cccc(F)c3)cnc2O[C@@H]1CN(C)S(C)(=O)=O`: the max response, negative = inhibition was -9.21% (inactive).

Turning to `CC(=O)Nc1ccccc1NC(=O)c1cc(C)cc(C)c1`, the Potency was 9.47 µM (active).

Regarding `O=C(Oc1ccccc1C(=S)N1CCCCC1)c1cc([N+](=O)[O-])cc([N+](=O)[O-])c1`, the Potency was 2.12 µM (active) and 2.67 µM (active).

With `CCc1nc2c(OCc3ccc(C(F)(F)F)cc3)cccn2c1N(C)C(=O)CC(C)C`, the max response, negative = inhibition was 0.499% (inactive).

With `CSCCC(c1nnnn1Cc1ccccc1)N1CCN(C/C=C/c2ccccc2)CC1` (stereo not given), the max response, negative = inhibition is -5.15% (inactive).

As for `c1cc(-c2nn[nH]n2)ccc1CN1CCCCC1`, the max response, negative = inhibition is -9.14% (inactive).

For `Cc1ccc(C(NC(=O)C2CCN(CCOc3ccc(Cl)cc3Cl)CC2)c2ccccn2)cc1` (stereo not given), the max response, negative = inhibition is -11.3% (inactive).

In the case of `COc1ccc(C(C)(O)c2nc(-c3cc(F)cc(F)c3)cs2)cc1` (stereo not given), the max response, negative = inhibition was 4.82% (inactive).

On to `Cc1[nH]c2ccccc2c1C(=O)c1cc([C@H](NC(=O)OC(C)(C)C)C(C)C)sc1N`, for which the max response, negative = inhibition is -13.9% (inactive).

Consider `CCc1nc2ccc(C(=O)Nc3cccc(OC)c3)cn2c1N(CCC(C)C)CCN(C)C`, for which the max response, negative = inhibition is 0.24% (inactive).

Regarding `Cc1cccc(C)c1NC(=O)CNC(=O)c1ccc(N2CCOCC2)c([N+](=O)[O-])c1`, the max response, negative = inhibition is -13.7% (inactive).

As for `CC1(C(=O)NS(=O)(=O)c2ccccc2)CCN1C(=O)Cc1ccc(-c2ccccc2)cc1` (stereo not given), the max response, negative = inhibition is -4.54% (inactive).

Regarding `COc1ccc(NS(=O)(=O)c2ccc3oc(SCC(N)=O)nc3c2)cc1`, the max response, negative = inhibition was -0.392% (inactive).

In the case of `Cc1ccc2nc(-c3ccccc3)c(CC3CCCCC3)n2c1`, the max response, negative = inhibition was -7.91% (inactive).

For the compound `O=C(Nc1ccccc1-c1ccccc1)c1ccccc1[N+](=O)[O-]`, the max response, negative = inhibition is -3.58% (inactive).

With `OC(c1ccccc1)c1nc(/C=C/c2ccc(C(F)(F)F)cc2)cs1` (stereo not given), the max response, negative = inhibition was -1.28% (inactive).

For the compound `N#Cc1ccc(OCC(=O)Nc2nc(-c3ccccn3)cs2)cc1`, the Potency is 8.44 µM (active).

Take `Cc1nc2c(OCc3ccc(Cl)cc3Cl)cccn2c1N(C)CC1CC1`: the max response, negative = inhibition was -13% (inactive).

For the compound `O=C(N/N=C\c1cccc(Br)c1)c1ccccc1-n1cccc1`, the max response, negative = inhibition is -3.78% (inactive).

Take `Cc1cccc(CN2CCN(C3CN(Cc4cn(Cc5cc(C)cc(C)c5)nn4)S(=O)(=O)C3)CC2)c1` (stereo not given): the max response, negative = inhibition was -3.6% (inactive).

With `Cc1sc2ncn(CC(=O)NCCN(C)C)c(=O)c2c1S(=O)(=O)N1CCC(C)CC1`, the max response, negative = inhibition is -12.5% (inactive).

Consider `CC1=C(C(=O)N(C(C)C)C(C)C)CC(CC(=O)NCCCCc2ccccc2)C(=O)N1CCC1=CCCCC1` (stereo not given), for which the max response, negative = inhibition is 1.49% (inactive).

Take `Cc1cc(Br)ccc1SCC(=O)OCC(=O)NCc1ccc2c(c1)OCO2`: the Potency was 29.9 µM (active).

Consider `CC1(C(=O)Nc2ccccc2Br)CCN1C(=O)CC1CC1` (stereo not given), for which the max response, negative = inhibition is -11.1% (inactive).

For `CC1=NN(C(=O)c2ccccc2Br)C(O)(c2cccnc2)C1` (stereo not given), the max response, negative = inhibition is -6.62% (inactive).

`CCCn1c(=N)n(CC(=O)c2ccc(Cl)c(Cl)c2)c2ccccc21`: the max response, negative = inhibition is -14% (inactive).

In the case of `CC(=O)Nc1cc(-c2ccccc2F)cn2c(-c3cccc(C(F)(F)F)c3)cnc12`, the max response, negative = inhibition was -1.88% (inactive).

Regarding `CCCNC(=O)C1(C)CCN(C(=O)c2ccc(F)cc2Cl)C1` (stereo not given), the max response, negative = inhibition is -7.53% (inactive).

As for `O=C(CSc1n[nH]c(-c2cccnc2)n1)Nc1ccnc2ccccc12`, the max response, negative = inhibition is -8.72% (inactive).

Turning to `CNC(=O)Nc1cc(C(C)(C)C)no1`, the Potency was 10.6 µM (active).

Regarding `COC(=O)c1sc(=S)n(-c2ccccc2)c1N`, the Potency is 10 µM (active).

Turning to `CCc1ccc(C2C(C#N)=C(N)N(N3CCOCC3)C3=C2C(=O)CC(C)(C)C3)s1` (stereo not given), the Potency was 26.7 µM (active).

`OCC1OC(n2cnc3c(N4CCCC4)ncnc32)C(O)C1O` (stereo not given): the max response, negative = inhibition is -0.393% (inactive).

Regarding `Cc1cc(C)c([N+](=O)[O-])cc1-c1ccc(/C=N/NC(=O)c2nonc2N)o1`, the max response, negative = inhibition is 0.266% (inactive).

As to `CO[C@@H]1CN(C)C(=O)c2cc(NC(=O)Nc3cc(F)ccc3F)ccc2OC[C@H](C)N(C(=O)c2ccccn2)C[C@@H]1C`, the max response, negative = inhibition was -4.19% (inactive).

On to `COc1ccc(C(=O)NCC[N+](C)(C)C)cc1`, for which the max response, negative = inhibition was 1.35% (inactive).

Turning to `CCCCn1c(SCC(=O)N2CCOCC2)nc2c1c(=O)n(C)c(=O)n2C`, the max response, negative = inhibition is -13.8% (inactive).

As for `Cc1ccn(CC(=O)NC2CCCN(Cc3ccccc3F)C2)n1` (stereo not given), the max response, negative = inhibition was -1.67% (inactive).

On to `c1ccc(Cc2c(-c3ccco3)nc3c4ccccc4ccn23)cc1`, for which the max response, negative = inhibition was -8.74% (inactive).

Regarding `O=C(Nc1ccc(OCCO)cc1)c1csc([C@H]2C[C@H](O)[C@@H](CO)O2)n1`, the max response, negative = inhibition is -5.62% (inactive).

For the compound `Cc1ccc(-n2c(SCC(=O)Nc3ccc4c(c3)OCO4)nnc2-c2ccccn2)cc1`, the max response, negative = inhibition was -3.49% (inactive).

Consider `COc1ccc2c(c1)C(=C(C#N)C#N)C(=O)N2CCc1ccccc1`, for which the Potency was 2.67 µM (active).

Regarding `NC(=O)c1c(NC(=O)CSc2nnc(-c3ccco3)n2N)sc2c1CCCC2`, the Potency is 15 µM (active).

As for `COc1ccc(Cn2c(=O)oc3ccccc32)cc1`, the max response, negative = inhibition is -4.16% (inactive).

As to `COC(=O)[C@]12CCCCC=C1N(CCC1=CCCCC1)C(=O)[C@H](CC(=O)N1CCSCC1)C2`, the max response, negative = inhibition was -4.1% (inactive).

As to `Cc1ccc(-c2nn(-c3ccccc3)cc2C(=O)Nc2cccc(S(=O)(=O)N3CCOCC3)c2)cc1`, the max response, negative = inhibition was -5.73% (inactive).

For the compound `O=C(COC(=O)c1ccc(O)cc1)Nc1nccs1`, the max response, negative = inhibition was -1.48% (inactive).

Turning to `CC(=O)OCC(C)n1c(=O)c2ccccc2n1C(C)=O` (stereo not given), the max response, negative = inhibition was 1.28% (inactive).
